Source: PubChem BioAssay (NCATS)
Inconclusive results are not listed. Values without a mark were called inactive. The source made the active and inactive calls. The call rests on the fitted dose curve; in most records, active means well fitted inhibition curve with a large enough effect; inconclusive means small, poorly fitted or top-dose-only effect; inactive means no such curve, though single readings can be large or run the other way. Where a SMILES comes first, the peptide text is derived from it. The star is where a group is joined. βNA = c1ccc2cc(N*)ccc2c1; Cbz = O=C(OCc1ccccc1)*

tested on: Zika virus NS2B-NS3 protease (linked construct); test: Primary screen NINDS Rhodamine qHTS for Zika virus inhibitors (AID 1347160); settings: purified NS2B-NS3 protease, Rhodamine110 substrate fluorescence; series mostly up to 33.1 µM; activity change, negative = inhibition: at the top concentration; further: nearly all actives have a fitted effect of over 55% in size
Outline: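 Rhodamine110-peptide cleavage (1.5 µM substrate) by 25 nM linked NS2B-NS3 enzyme at pH 8.0 (Tris, Tween 20), after 15 min RT preincubation with compounds; 15-min fluorescence change normalized to controls and Hill-fitted.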
On the % scale 0 is the no-effect control and ±100 the full control effect; potency means the concentration at half of the fitted maximal effect.

Structure (SMILES)	outcome	activity change, negative = inhibition	Potency
CN(C)CCC[C@]1(c2ccc(F)cc2)OCc2cc(C#N)ccc21	inactive		
COC(=O)C1=CO[C@@H](O[C@@H]2O[C@H](CO)[C@@H](O)[C@H](O)[C@H]2O)[C@@H]2[C@@H](C(=O)O)CC[C@H]12	inactive [at 33.1 µM]		
O=C(OCC1OC(Oc2ccc(O)cc2COC(=O)C2(O)C(O)CCC(=O)C2OC(=O)C2C=CCC2)C(OC(=O)C2C=CCC2)C(O)C1O)C1C=CCC1 (centres undefined)		-17.7% [at 15.1 µM]	
O=C(O)CCc1cc2ccoc2cc1O[C@@H]1O[C@H](CO)[C@@H](O)[C@H](O)[C@H]1O		16.9%	
CC1(C)CC[C@]2(C(=O)O)CC[C@]3(C)C(=CCC4[C@@]5(C)C[C@@H](O)[C@H](O)[C@](C)(CO)C5CC[C@]43C)[C@@H]2[C@@H]1O (some centres undefined)		-3.98%	
COC(=O)c1c(CC=C(C)C)c(OC2OC(CO)C(O)C(O)C2O)c2ccccc2c1OC1OC(CO)C(O)C(O)C1O (centres undefined)		12.4% [at 15.1 µM]	
NC[C@H]1CCC[C@@H](CNC(=O)[C@@H](Cc2c[nH]c3ccccc23)NC(=O)N2CCC3(C=Cc4ccccc43)CC2)C1		117%	
C[C@H]1CC[C@@]2(OC1)O[C@H]1CC3C4CC[C@H]5C[C@@H](O[C@@H]6O[C@H](CO)[C@H](O[C@@H]7O[C@H](CO)[C@@H](O)[C@H](O[C@@H]8OC[C@@H](O)[C@H](O)[C@H]8O)[C@H]7O[C@@H]7O[C@H](CO)[C@@H](O)[C@H](O)[C@H]7O)[C@H](O)[C@H]6O)[C@H](O)C[C@]5(C)C4=CC(=O)[C@]3(C)[C@H]1[C@@H]2C (some centres undefined)		0.998% [at 15.1 µM]	
CC1(C)CC[C@]2(C(=O)O)CC[C@]3(C)C(=CCC4[C@@]5(C)CC[C@H](O[C@@H]6O[C@H](C(=O)O)[C@@H](O)[C@H](O[C@@H]7O[C@H](CO)[C@H](O)[C@H](O)[C@H]7O)[C@H]6O[C@@H]6O[C@H](CO)[C@@H](O)[C@H](O)[C@H]6O)C(C)(C)C5CC[C@]43C)[C@@H]2C1 (some centres undefined)		-13% [at 10.7 µM]	
CCCC1=CC2=C(CO1)C(=O)C(C)(O)C(OC(=O)c1c(C)cc(OC)cc1O)C2 (centres undefined)		-21.3%	
COc1cc(C2CC(=O)Nc3c2cc(Br)c2ccccc32)cc(OC)c1OC (centres undefined)		9.24% [at 57.1 µM]	
O=C(O)Cc1cn([C@@H]2OC[C@@H](O[C@@H]3O[C@H](CO)[C@@H](O)[C@H](O)[C@H]3O)[C@H](O)[C@H]2O[C@@H]2O[C@H](CO)[C@@H](O)[C@H](O)[C@H]2O)c2ccccc12		0.61% [at 15.1 µM]	
C[C@@H]1O[C@@H](O[C@H]2[C@H](Oc3cc(O)c(C(=O)CCc4ccc(O)cc4)c(O)c3)O[C@H](CO)[C@@H](O)[C@@H]2O)[C@H](O)[C@H](O)[C@H]1O		7.29% [at 57.1 µM]	
CCC(C)/C=C(C)/C=C/C(=O)C1CCC(O)C(C)(O)C1=O (centres undefined)			25.1 µM (active)
COC(=O)C(CC1(OC(=O)C(C)C)c2ccccc2N2C(=O)C(C)(C)N(O)C21)n1cnc2ccccc2c1=O (centres undefined)		65.4%	
COc1cccc(CN(C(=O)CC(C)(C)C)C2CC(C(=O)N3CCNCC3)N(Cc3ccc4c(c3)OCO4)C2)c1 (centres undefined)		35.4% [at 57.1 µM]	
CC(C)=CC1C[C@](C)(O)[C@@H]2[C@H]3CCC4[C@@]5(C)CC[C@H](O[C@@H]6OC[C@H](O)[C@H](O[C@@H]7O[C@H](CO[C@@H]8O[C@H](CO)[C@@H](O)[C@H](O)[C@H]8O)[C@@H](O)[C@H](O)[C@H]7O)[C@H]6O[C@@H]6O[C@@H](C)[C@H](O)[C@@H](O)[C@H]6O)C(C)(C)[C@@H]5CC[C@@]4(C)[C@@]34CO[C@@]2(C4)O1 (some centres undefined)		17.5% [at 15.1 µM]	
CC(C)(C)NS(=O)(=O)c1ccc(-c2ccc3[nH]nc(N)c3c2)cc1		22.9% [at 57.1 µM]	
CC1(C)CC2C3=CCC4[C@@]5(C)CC[C@H](OC6OCC(O)C(OC7OC(CO)C(O)C(O)C7O)C6O)C(C)(C)C5CC[C@@]4(C)[C@]3(C)C[C@H](O)[C@@]2(CO)[C@H](OC(=O)c2ccccc2)C1 (some centres undefined)	inactive [at 15.1 µM]		
CC(C)[C@@](O)(c1ccc2cc(OC(F)F)c(OC(F)F)cc2c1)c1cn[nH]n1		19.8% [at 57.1 µM]	
CCC(=O)N1CCc2cc(OC)c(O)cc2C1		-6.32% [at 57.1 µM]	
CC(C)(CC(=O)N1CCCC1)NCC(=O)N1C[C@@H](F)C[C@H]1C#N		-21.4% [at 57.1 µM]	
CC(C)CC(NC(=O)OCc1ccccc1)C(=O)NC(CC(C)C)C(=O)NC(CCC(=O)O)C(=O)Nc1ccc2ccccc2c1 (stereo not drawn) (Cbz-Leu-Leu-Glu-βNA; configuration not given here)			11.2 µM (active)
O=C(O)C(Cc1ccccc1)NC(=O)C1CCCN1 (stereo not drawn) (H-Pro-Phe-OH; configuration not given here)	inactive		
